We go through 27 compounds from PubChem BioAssay (NCATS).

Each structure is given as a SMILES string. Where “and” joins values, the source holds several entries; their conditions need not be identical. Equal values may be shown once. Records with an inconclusive call do not appear. More than one record can exist for a structure, and the calls need not agree. Unmarked numbers belong to inactive results. Calls of active or inactive are those of the source. Calls follow the shape of the dose curve; as a rule, active = well fitted inhibition curve with a large enough effect; inconclusive = small, poorly fitted or top-dose-only effect; inactive = flat fitted curve, though single readings scatter.
% is scaled to controls: 0 for no effect and ±100 for the full control effect; potency is read from the fitted curve at half-maximal effect.

The assay relates to HEK293. The assay can be described thus: Cytotoxic Profiling of Annotated Libraries Using Quantitative High-Throughput Screening (AID 1296008). Also: nearly all actives have a fitted effect of over 60% in size. The note with it: Five cell lines viability, CellTiter-Glo ATP luminescence, 48-72 h; max response: active compounds read low. An excerpt:
Cell-based phenotypic screening is a commonly used approach to discover biological pathways, novel drug targets, chemical probes and high-quality hit-to-lead molecules. Many hits identified from high-throughput screening campaign are ruled out through a series of follow-up potency, selectivity/specificity, and cytotoxicity assays. Prioritization of molecules with little or no cytotoxicity for a more in-depth downstream evaluation influence the future direction of projects, so cytotoxicity profiling of the screening libraries at early stage is essential for increasing the likelihood of candidate success. […] For the annotated library, we also examined the primary targets and mechanistic pathways regularly associated with cell death. To our knowledge, this is the first study to use high-throughput screening to profile large libraries for cytotoxicity assessment in both normal and cancer cell lines. In summary, the results generated here constitutes a valuable resource for the scientific community and provides insight on identifying cytotoxic compounds with particular mechanisms of action, and prioritizing compounds with suitable cytotoxicity profile for further evaluation.
A pintool (Kalypsys) was used to transfer 23 nL of compound solution to the 1536-well assay plates. After 48 or 72 hr incubation at 37 degree Celsius, 5% CO2 and 95% humidity, 2.5 uL of CellTiter-Glo (Promega) was dispensed into each well using a dispenser (Aspect Automation, St. Paul, MN) with solenoid valves (Lee Valves, Westbrook CT). Plates were left at room temperature for 10 min before imaging the ATP-coupled luminescence using a ViewLux microplate imager (PerkinElmer, Waltham, MA).
For orientation: Cellular ATP, detected with luciferase, serves as a proxy for viable cell number.
Regarding `COc1cccc(N(C)C(=S)Oc2ccc3c(c2)CCCC3)n1`, the max response is -19.3%. As to `COc1c(N2CCNC(C)C2)c(F)cc2c(=O)c(C(=O)O)cn(C3CC3)c12` (stereo not given), the max response is -24.5%. `O=P(O)(O)C(O)(Cc1cccnc1)P(=O)(O)O`: the max response is -6.47% and -0.4%; the outcome was inactive.

`CC(C)C1CCC(C(=O)N[C@H](Cc2ccccc2)C(=O)O)CC1` (stereo not given in full): the max response was -0.795% and -11.5%. Take `CCCN[C@H]1CCc2nc(N)sc2C1`: the outcome was inactive. Consider `CCOC(=O)c1ccc(OC(=O)CCCCCN=C(N)N)cc1`, for which the max response is -2.03% and the call was inactive. As to `O=C(NCC1CN(c2ccc(N3CCOCC3=O)cc2)C(=O)O1)c1ccc(Cl)s1` (stereo not given), the max response was -28.8%. Consider `COc1ccc(C(=O)CC(=O)c2ccc(C(C)(C)C)cc2)cc1`, for which the max response is 1.8% and the compound was called inactive. For `NCCCC(O)(P(=O)(O)O)P(=O)(O)O`, the max response is -8.5% and -22.9%.

Turning to `CCCOc1ccc(C(=O)OCCN(CC)CC)cc1N`, the result was inactive and the max response was -0.795%. On to `C[C@@H](CN1CC(=O)NC(=O)C1)N1CC(=O)NC(=O)C1`, for which the Potency was 0.235 µM (active). In the case of `O=C(O)CCn1c2c(c3ccccc31)C[C@H](NS(=O)(=O)c1ccc(F)cc1)CC2`, the max response was 3.39% and -17.8%; the outcome was inactive.

As to `Cc1ccnc2c1NC(=O)c1cccnc1N2C1CC1`, the max response was -12% and -5.59%. Regarding `CNNCc1ccc(C(=O)NC(C)C)cc1`, the compound was called inactive and the max response was 2.6%. For the compound `O=C(N[C@H](CO)[C@H](O)c1ccc([N+](=O)[O-])cc1)C(Cl)Cl`, the result was inactive and the Potency was 15.4 µM (active). In the case of `CCn1cc(C(=O)O)c(=O)c2cc(F)c(N3CCNCC3)cc21`, the max response was -12.4% and -3.6%. With `CCN(CC)CCn1c(=O)c(Cc2ccc(OC)cc2)nc2ccccc21`, the max response is -12.9%. `COc1cnc(NS(=O)(=O)c2ccc(N)cc2)nc1`: the outcome was inactive.

Take `C[C@@H](NCCCc1cccc(C(F)(F)F)c1)c1cccc2ccccc12`: the max response was -18.5% and the Potency is 15 µM (active). `CCCCc1oc2ccc(NS(C)(=O)=O)cc2c1C(=O)c1ccc(OCCCN(CCCC)CCCC)cc1`: the Potency was 11.6 µM (active).

For the compound `CCn1cc(C(=O)O)c(=O)c2cc(F)c(N3CCN(C)CC3)cc21`, the call was inactive and the max response was 0.679%.

Regarding `O=C(O)CSCC(=O)NC1CCSC1=O` (stereo not given), the max response is -6.58% and the compound was classed as inactive. For `O=NN(CCCl)C(=O)NC1CCCCC1` the same measures were 3.97% and “inactive”.

For the compound `CCN[C@H]1C[C@H](C)S(=O)(=O)c2sc(S(N)(=O)=O)cc21`, the max response was -5.09% and the result was inactive. As to `C#CCN[C@@H]1CCc2ccccc21`, the max response was -23.7% and the call was inactive. `CC(=O)Oc1ccccc1C(=O)Nc1ncc([N+](=O)[O-])s1`: the max response is -13.9%. Regarding `CC[C@H](C)C(=O)O[C@H]1C[C@@H](C)C=C2C=C[C@H](C)[C@H](CC[C@@H]3C[C@@H](O)CC(=O)O3)[C@H]21`, the max response was -37.5%.
